Laboratory results published in PubChem BioAssay (Tox21).
Records with an inconclusive call do not appear. Active and inactive are the calls of the source. Unless noted, calls follow the shape of the dose curve; as a rule, active = well fitted curve in the direction sought with a large enough effect in the repeat runs; inconclusive = weak or mixed curves; inactive = no such curve, though single readings can be large; an effect the other way counts as inactive or inconclusive.

Legend:
[1] = tested on: thyroid hormone receptor (rat, GH3 cells); test: qHTS assay to identify small molecule agonists of the thyroid receptor (TR) signaling pathway (AID 743066; calls by dose curve)
[2] = qHTS assay to identify small molecule antagonists of the estrogen receptor alpha (ER-alpha) signaling pathway - cell viability counter screen (AID 743074; calls by dose curve;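 also: HEK293 cells carrying ER-alpha-UAS-bla reporter stimulated with 17beta-estradiol; nearly all actives have a fitted effect of over 45% in size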)
Aromatase (Homo sapiens) = Aromatase (Homo sapiens) (UniProt P11511); test: qHTS assay to identify aromatase inhibitors (AID 743083); also: series mostly up to about 70 µM; nearly all actives have a fitted effect of over 55% in size
Aromatase (Homo sapiens), sequence (P11511 whole entry, looked up): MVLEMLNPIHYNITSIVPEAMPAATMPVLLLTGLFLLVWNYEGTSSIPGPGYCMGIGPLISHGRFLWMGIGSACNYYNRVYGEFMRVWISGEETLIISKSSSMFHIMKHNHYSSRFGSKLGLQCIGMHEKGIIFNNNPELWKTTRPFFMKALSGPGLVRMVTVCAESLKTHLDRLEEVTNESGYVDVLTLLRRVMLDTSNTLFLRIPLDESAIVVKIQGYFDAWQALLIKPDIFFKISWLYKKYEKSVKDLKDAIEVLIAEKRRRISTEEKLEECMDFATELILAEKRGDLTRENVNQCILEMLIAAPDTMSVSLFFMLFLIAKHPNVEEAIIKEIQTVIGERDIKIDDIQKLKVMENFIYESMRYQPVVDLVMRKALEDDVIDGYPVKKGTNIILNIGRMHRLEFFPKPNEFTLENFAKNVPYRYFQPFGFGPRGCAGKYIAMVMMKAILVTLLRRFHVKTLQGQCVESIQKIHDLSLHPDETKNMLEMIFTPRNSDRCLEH

[3] = qHTS assay to identify aromatase inhibitors - cell viability counter screen (AID 743084);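 also: cells stimulated with testosterone during compound exposure; nearly all actives have a fitted effect of over 55% in size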
[4] = target: Aryl hydrocarbon receptor (Homo sapiens) (UniProt P35869); test: qHTS assay to identify small molecule that activate the aryl hydrocarbon receptor (AhR) signaling pathway (AID 743085); also: nearly all actives have a fitted effect of over 15% in size; also: potency is read from the fitted curve at half-maximal effect;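 as to activation: HG2L7.5c1 human HepG2 liver cells with stably integrated DRE-driven firefly reporter; series mostly up to about 70 µM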
Aryl hydrocarbon receptor (Homo sapiens), sequence (P35869 whole entry, looked up): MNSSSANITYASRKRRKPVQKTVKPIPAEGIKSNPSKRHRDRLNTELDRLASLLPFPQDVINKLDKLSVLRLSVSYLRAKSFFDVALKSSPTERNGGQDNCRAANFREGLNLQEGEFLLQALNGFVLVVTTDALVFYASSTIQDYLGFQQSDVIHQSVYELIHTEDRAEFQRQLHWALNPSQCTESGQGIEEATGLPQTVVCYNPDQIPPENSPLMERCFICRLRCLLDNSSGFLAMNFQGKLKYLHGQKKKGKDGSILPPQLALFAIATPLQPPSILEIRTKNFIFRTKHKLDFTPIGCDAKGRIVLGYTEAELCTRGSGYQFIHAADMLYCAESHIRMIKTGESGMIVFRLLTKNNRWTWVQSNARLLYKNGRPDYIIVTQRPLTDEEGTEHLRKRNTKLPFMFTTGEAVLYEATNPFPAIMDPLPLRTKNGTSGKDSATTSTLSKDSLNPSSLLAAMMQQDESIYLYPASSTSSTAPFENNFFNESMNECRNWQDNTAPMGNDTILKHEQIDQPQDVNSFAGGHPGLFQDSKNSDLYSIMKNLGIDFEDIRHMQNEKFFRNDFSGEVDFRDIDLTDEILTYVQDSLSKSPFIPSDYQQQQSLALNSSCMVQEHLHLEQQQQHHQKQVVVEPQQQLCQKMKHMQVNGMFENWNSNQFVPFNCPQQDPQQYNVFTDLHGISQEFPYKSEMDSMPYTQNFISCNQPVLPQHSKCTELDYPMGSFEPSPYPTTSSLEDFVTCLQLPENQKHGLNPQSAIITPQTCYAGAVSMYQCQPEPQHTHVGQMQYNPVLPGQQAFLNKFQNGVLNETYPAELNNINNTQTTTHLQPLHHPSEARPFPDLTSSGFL
Summary of the method: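 Reporter assay in engineered HepG2 line HG2L7.5c1, whose plasmid carries twenty dioxin responsive elements upstream of firefly luciferase. Treatment lasted 24 h at 37C; ONE-Glo luminescence gauged induction.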

[5] = qHTS assay to identify small molecule that activate the aryl hydrocarbon receptor (AhR) signaling pathway - cell viability counter screen (AID 743086);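 also: HepG2 liver cells carrying the AhR DRE luciferase reporter; series mostly up to about 70 µM; nearly all actives have a fitted effect of over 45% in size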
Summary of the method: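 HepG2-AhR-luc (HG2L7.5c1) cells, 4000/well, treated 24 h at 37 C with compound; viability measured as CellTiter-Fluor fluorescence after 30 min in the same wells as the luciferase read.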

[6] = target: Peroxisome proliferator-activated receptor gamma (Homo sapiens) (UniProt P37231); test: qHTS assay to identify small molecule agonists of the peroxisome proliferator-activated receptor gamma (PPARg) signaling pathway (AID 743094; active = well fitted activation curve with a large enough effect in the signal ratio in the repeat runs, not every such curve was filed as active; the % refers to the signal ratio)
Peroxisome proliferator-activated receptor gamma (Homo sapiens), sequence (P37231 whole entry, looked up): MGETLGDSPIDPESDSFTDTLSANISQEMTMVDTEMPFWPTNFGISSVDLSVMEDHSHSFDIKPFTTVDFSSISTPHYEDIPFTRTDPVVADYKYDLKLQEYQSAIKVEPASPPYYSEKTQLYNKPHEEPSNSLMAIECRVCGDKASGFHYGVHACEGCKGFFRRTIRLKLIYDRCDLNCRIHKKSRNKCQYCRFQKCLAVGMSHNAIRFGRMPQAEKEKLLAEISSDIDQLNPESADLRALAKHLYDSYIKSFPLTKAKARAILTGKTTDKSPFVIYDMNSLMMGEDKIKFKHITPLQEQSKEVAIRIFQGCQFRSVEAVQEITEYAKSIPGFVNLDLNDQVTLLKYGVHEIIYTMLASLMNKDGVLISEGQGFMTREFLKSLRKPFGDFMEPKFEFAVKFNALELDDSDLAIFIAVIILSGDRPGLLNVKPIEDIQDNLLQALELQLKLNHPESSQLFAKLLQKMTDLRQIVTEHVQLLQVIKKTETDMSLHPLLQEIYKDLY
Summary of the method: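 Stably transfected HEK293H cells (GeneBLAzer PPARg UAS-bla) were incubated with test substances for 17 h at 37C after a 5 h pre-incubation; beta-lactamase activity was then detected by FRET substrate fluorescence.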

[7] = target: Peroxisome proliferator-activated receptor gamma (Homo sapiens) (UniProt P37231); test: qHTS assay to identify small molecule antagonists of the peroxisome proliferator-activated receptor gamma (PPARg) signaling pathway (AID 743191; calls by dose curve; also: series mostly up to about 63 µM; nearly all actives have a fitted effect of over 30% in size)
Summary of the method: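 GeneBLAzer PPARg UAS-bla HEK293H cells, 5 h post-plating, exposed to compounds 17 h at 37C. LiveBLAzer B/G FRET substrate added for 1 h at room temperature; beta-lactamase reporter read by fluorescence intensity.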

[8] = qHTS assay to identify small molecule antagonists of the peroxisome proliferator-activated receptor gamma (PPARg) signaling pathway - cell viability counter screen (AID 743194); also: nearly all actives have a fitted effect of over 55% in size
Summary of the method: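 Cytotoxicity counter screen in PPARg-bla HEK293H cells, same wells as reporter assay. Compounds plus 50 nM rosiglitazone (final) for 17 h at 37 C, then viability read by CellTiter-Glo luminescence.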

[9] = qHTS assay for small molecule agonists of the antioxidant response element (ARE) signaling pathway - cell viability counter screen (AID 743203; calls by dose curve; also: nearly all actives have a fitted effect of over 55% in size)
Summary of the method: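 Cells (ARE-bla HepG2, 2,000/well) receive DMSO-dissolved compounds after a 5 hrs rest. Plates incubate 16 hrs at 37C/5% CO2. CellTiter-Glo luminescence is then recorded after 30 min at room temperature.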

[10] = qHTS assay for small molecule activators of the heat shock response signaling pathway - cell viability counter screen (AID 743209); also: nearly all actives have a fitted effect of over 50% in size
Summary of the method: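 Quantitative HTS format, Tox21 10K library. HeLa cells carrying an HSE-driven beta-lactamase reporter were treated 5 h at 37 C, then assessed for viability by CellTiter-Glo luminescence.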

[11] = qHTS assay for small molecule activators of the heat shock response signaling pathway (AID 743210; active = well fitted activation curve with a large enough effect in the signal ratio in the repeat runs, with a control signal flat, not every such curve was filed as active; the % refers to the signal ratio; also: series mostly up to about 63 µM)
Summary of the method: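 HSE-bla HeLa cells (beta-lactamase reporter under heat shock response elements), plated overnight, then exposed to compounds 5 h at 37 C; LiveBLAzer B/G FRET substrate added, 2.5 h at room temperature, fluorescence intensity read.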

[12] = qHTS assay to identify small molecule agonists of the peroxisome proliferator-activated receptor delta (PPARd) signaling pathway - cell viability counter screen (AID 743211); also: nearly all actives have a fitted effect of over 55% in size
Summary of the method: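 Multiplexed format: after the 2 h room-temperature LiveBLAzer B/G FRET step, CellTiter-Glo was added to the same wells. Luminescence after 30 min gave cell viability; compound exposure was 17 h at 37C.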

[13] = target: Estrogen receptor (Homo sapiens) (UniProt P03372); test: qHTS assay to identify small molecule antagonists of the estrogen receptor alpha (ER-alpha) signaling pathway (AID 743069; active = well fitted curve in the direction sought with a large enough effect in the signal ratio in the repeat runs, not every such curve was filed as active; the % refers to the signal ratio)
Estrogen receptor (Homo sapiens), sequence (P03372 whole entry, looked up): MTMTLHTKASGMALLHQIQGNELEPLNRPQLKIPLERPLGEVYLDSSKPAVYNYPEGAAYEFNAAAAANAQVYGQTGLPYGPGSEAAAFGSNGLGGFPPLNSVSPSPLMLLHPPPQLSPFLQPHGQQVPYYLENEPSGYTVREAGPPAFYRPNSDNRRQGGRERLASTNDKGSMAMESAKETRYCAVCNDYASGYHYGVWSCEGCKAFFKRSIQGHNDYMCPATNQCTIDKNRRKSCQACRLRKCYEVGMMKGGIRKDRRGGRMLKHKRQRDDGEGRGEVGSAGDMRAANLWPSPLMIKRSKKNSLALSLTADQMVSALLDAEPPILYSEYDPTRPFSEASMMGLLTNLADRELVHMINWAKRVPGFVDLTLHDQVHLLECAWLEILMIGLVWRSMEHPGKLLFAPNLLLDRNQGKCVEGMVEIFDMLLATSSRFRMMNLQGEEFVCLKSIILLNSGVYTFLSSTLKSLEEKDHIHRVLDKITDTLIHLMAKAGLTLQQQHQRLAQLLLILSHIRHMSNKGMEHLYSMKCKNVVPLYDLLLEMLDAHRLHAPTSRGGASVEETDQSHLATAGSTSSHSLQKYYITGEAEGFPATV
Summary of the method: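 HEK293 ER-alpha-UAS-bla GripTite cells, held overnight in 2% charcoal-stripped FBS, 5,000 cells/well, preincubated 4 h, then compound plus 17beta-estradiol for 18 h at 37C. Beta-lactamase read by LiveBLAzer B/G FRET substrate, 2 h at room temperature.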

[14] = target: Estrogen receptor (Homo sapiens) (UniProt P03372); test: qHTS assay to identify small molecule agonists of the estrogen receptor alpha (ER-alpha) signaling pathway (AID 743075; calls by dose curve)
[15] = target: Estrogen receptor (Homo sapiens) (UniProt P03372); test: qHTS assay to identify small molecule agonists of the estrogen receptor alpha (ER-alpha) signaling pathway using the BG1 cell line (AID 743079); also: nearly all actives have a fitted effect of over 20% in size; also: potency is read from the fitted curve at half-maximal effect
[16] = qHTS assay to identify small molecule antagonists of the estrogen receptor alpha (ER-alpha) signaling pathway using the BG1 cell line (AID 743080; calls by dose curve;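 also: BG1 cells stimulated with 17beta-estradiol alongside compound; series mostly up to about 70 µM; nearly all actives have a fitted effect of over 25% in size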)
Summary of the method: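 Luciferase inhibition measured with ONE-Glo after 30 min at RT in BG1Luc4E2 cells given test compounds and 17beta-estradiol for 21.5 h at 37 C; CellTiter-Fluor viability read in the same wells beforehand.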

[17] = qHTS assay to identify small molecule antagonists of the estrogen receptor alpha (ER-alpha) signaling pathway using the BG1 cell line - cell viability counter screen (AID 743081);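 also: compound given together with 17beta-estradiol as the ER stimulus; series mostly up to about 70 µM; nearly all actives have a fitted effect of over 45% in size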
[18] = qHTS assay for small molecule agonists of the antioxidant response element (ARE) signaling pathway (AID 743202; active = well fitted activation curve with a large enough effect in the signal ratio in the repeat runs, not every such curve was filed as active; the % refers to the signal ratio; also: potency is read from the fitted curve at half-maximal effect)
Summary of the method: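 ARE-bla HepG2 cells (beta-lactamase reporter under the antioxidant response element), plated 5 hours, then exposed to compounds 16 hours at 37 C. LiveBLAzer B/G FRET substrate added for 2 hours at room temperature; fluorescence intensity read.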

Measured: Potency

CCCOc1ccc(C(=O)OCCN(CC)CC)cc1N
active: [4] 1.33 µM
not listed: [13] | [14] | [15] | [16] | [17] | [18]
inactive: all other assays above

CCC(C)c1nccnc1OC (configuration not stated)
not listed: [6]
inactive: all other assays above

CC/C=C\CCOC(=O)c1ccccc1
not listed: [1]
inactive: all other assays above

COC(=O)C(c1ccccc1Cl)N1CCc2sccc2C1 (configuration not stated)
not listed: [13] | [14] | [15]
inactive: all other assays above

CCO/C=C1\N=C(c2ccccc2)OC1=O
not listed: [7] | [11] | [13] | [14] | [15] | [16]
inactive: all other assays above

CCCCCC(CC)OC(=O)CCCOc1ccc(Cl)cc1Cl (configuration not stated)
not listed: [13] | [14] | [15] | [16]
inactive: all other assays above

O=S(=O)(O)c1ccc(Cl)cc1
not listed: [16]
inactive: all other assays above

Cc1cccc(N)n1
not listed: [6]
inactive: all other assays above

CCOC(=O)[C@H](CCc1ccccc1)N[C@H]1CS[C@H](c2cccs2)CN(CC(=O)O)C1=O
not listed: [11] | [16]
inactive: all other assays above

O=P(O)(O)C(O)(Cc1cccnc1)P(=O)(O)O
not listed: [7] | [9] | [16]
inactive: all other assays above

O=C(CCBr)N1CCN(C(=O)CCBr)CC1
active: [18] 13.3 µM
not listed: [5] | [6] | [11]
inactive: all other assays above

CCOC(=O)c1ccc(N(C)C)cc1
active: [15] 54.5 µM
not listed: [4] | [7] | [10] | [11] | [13] | [16] | [18]
inactive: all other assays above

CC1(C)S[C@@H]2[C@H](NC(=O)Cc3ccccc3)C(=O)N2[C@H]1C(=O)O (tested in a mixture with another compound)
not listed: [1] | [10]
inactive: all other assays above

O=C(O)COc1ccc2ccccc2c1
not listed: [4] | [8] | [11] | [18]
inactive: all other assays above

CCCCCCCOC(C)=O
active: [15] 48.6 µM
not listed: [4] | [10]
inactive: all other assays above

N=C(N)S(=O)O
not listed: [6]
inactive: all other assays above

CC(=O)OC1CCC(C(C)(C)C)CC1 (configuration not stated)
not listed: [6] | [7] | [11] | [12]
inactive: all other assays above
